Assay outcomes: PubChem BioAssay, National Center for Advancing Translational Sciences (NCATS)
NPC1 promoter act – qHTS Assay for NPC1 Promoter Activators; Huh7 NPC1 promoter luciferase reporter, 24 h; Potency, µM (top dose mostly 9.22 µM), without a hit: at the top dose activation, actives largely listed as activators; 320,000 tested, 2.4% active; AID 485313, 2010; note: % of control where 0% means no effect; nearly all actives have a fitted effect of over 60% in size
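Cells: Huh7 expressing luciferase under the NPC1 promoter, 1500/well. Seeded 2 h, compound added, incubated 24 h at 37 °C. Luciferase reagent, 10 min ambient, then luminescence.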
FLuc modulator – qHTS profiling assay for firefly luciferase inhibitor/activator using purifed enzyme and Km concentrations of substrates (counterscreen for miR-21 project). 360,000 tested, 6.9% active. purified FLuc, Km substrates, luminescence inhibition. Potency, µM (doses to about 57.5 µM), for inactives: top-dose activity change, negative = inhibition, most hits filed as inhibitors;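 note: plate controls were vehicle for no effect and reference inhibitor for full effect; nearly all actives have a fitted effect of over 55% in size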
Target sequence (P08659 whole entry, looked up): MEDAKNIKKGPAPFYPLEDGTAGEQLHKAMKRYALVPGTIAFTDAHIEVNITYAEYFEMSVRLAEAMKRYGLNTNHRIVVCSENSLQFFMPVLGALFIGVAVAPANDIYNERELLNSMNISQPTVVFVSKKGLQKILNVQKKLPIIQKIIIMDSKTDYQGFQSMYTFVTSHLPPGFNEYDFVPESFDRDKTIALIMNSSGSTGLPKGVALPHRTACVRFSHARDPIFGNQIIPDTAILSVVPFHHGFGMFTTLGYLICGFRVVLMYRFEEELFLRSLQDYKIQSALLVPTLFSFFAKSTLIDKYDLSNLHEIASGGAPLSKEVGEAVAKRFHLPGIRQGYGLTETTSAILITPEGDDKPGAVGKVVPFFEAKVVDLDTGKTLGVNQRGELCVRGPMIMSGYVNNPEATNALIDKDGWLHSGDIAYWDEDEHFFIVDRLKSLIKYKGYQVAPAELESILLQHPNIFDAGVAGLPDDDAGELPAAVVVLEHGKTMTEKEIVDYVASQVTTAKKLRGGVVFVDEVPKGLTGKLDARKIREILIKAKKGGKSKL
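Purified P. pyralis luciferase, 10 nM final, with Km-level 10 uM D-luciferin and 10 uM ATP in 50 mM Tris acetate pH 7.5, 10 mM Mg acetate, 0.01% Tween-20, 0.05% BSA; 6-point qHTS titration about 60 µM downward; luminescence read.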
Rab9 prom act – qHTS Assay for Rab9 Promoter Activators | 320,000 tested, 2.8% active | AID 485297, 2010 | Huh7 Rab9 promoter-luciferase reporter, luminescence, 24 h | Potency, µM (doses to about 9.22 µM), for inactives: at the top dose activation, negative = inhibition, usual class: activators; note: % of control where 0% means no effect; nearly all actives have a fitted effect of over 60% in size
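Huh7 cells stably carrying a Rab9 promoter-luciferase reporter, 1500 cells per well in OP-MEM I with 10% FBS, treated with compound 24 hours at 37C. Luciferase activity read by luminescence after 10 minutes with Amplite reagent.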
ELG1 genotoxic – qHTS screen for small molecules that induce genotoxicity in human embryonic kidney (HEK293T) cells expressing luciferase-tagged ELG1; HEK293T ELG1-luciferase reporter, luminescence, 16 h; Potency, µM (doses to about 46 µM), for inactives: at the top dose activity change, positive = activation, hits mostly activators; 330,000 tested, 1.3% active; note: % of control where 0% means no effect; nearly all actives have a fitted effect of over 60% in size
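HEK293T cells expressing luciferase-tagged ELG1 were exposed to compound or DMSO vehicle for 16 hr at 37 °C and 5% CO2. Luciferase activity was then measured with ONE-Glo after 30 min at room temperature.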
SMN2 splice enh – qHTS Assay for Enhancers of SMN2 Splice Variant Expression | Potency, µM (highest dose often 46.1 µM), inactives show top-dose activity change, positive = activation, most hits filed as activators | 210,000 tested, 2.8% active | HEK293 SMN2-luciferase splicing reporter, luminescence, 30-36 h; note: % of control where 0% means no effect; nearly all actives have a fitted effect of over 55% in size
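qHTS luciferase splicing reporter: luminescence rises when SMN2 exon 7 is included in transfected HEK293 cells. Compound exposure lasted 30-36 h at 37C, with 4.5 mM final sodium butyrate as control, followed by a ONE-Glo read.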
Starred values were filed as active, the others as inactive; ? = inconclusive; . = not tested or not shown; [ ] = another dose, or the depositor's remark. Hits are enriched below; roughly 7.4% of the tested compounds scored in any of these assays. Calls come from the whole dose curve; as a rule, active = well fitted curve in the direction sought with a large enough effect; inconclusive = small, poorly fitted or top-dose-only effect, or another doubt; inactive = no such curve, though single readings can be large; an effect the other way counts as inactive or inconclusive. Potency is the fitted concentration of half-maximal effect.

SMILES	NPC1 promoter act	FLuc modulator	Rab9 prom act	ELG1 genotoxic	SMN2 splice enh
Cc1cc(C)c(NC(=O)CSc2nccn2Cc2ccco2)c(C)c1	.	17µM*	.	.	.
O=C(NCc1cccnc1)c1ccc(-c2ccc(Cl)cc2)o1	-3%	?	-1%	0%	.
CC1COC2=C1C(=O)C(=O)c1c2ccc2c1CCCC2(C)C (stereo not drawn)	.	.	.	.	-1%
COc1cc(C(=O)NCC(=O)NNC(=O)C2COc3ccccc3O2)cc(OC)c1OC (stereo not drawn)	-2%	0%	1%	2%	.
CC(C)(C)OC(=O)N1CCN(C(=O)Nc2ccc3c(c2)OCCO3)CC1	14%	?	18%	2%	-13%
CC(=O)c1ccc(OC(=O)COc2ccccc2)cc1	1%	21µM*	0%	24%	.
Nc1nc(SCc2ccccc2)ns1	28%	?	?	18µM*	13µM*
CCc1ccccc1N(C)C(=O)Cn1cnc2sc(C)c(S(=O)(=O)N3CCN(c4ncccn4)CC3)c2c1=O	.	-3%	.	.	3%
C/C(=N/NC(=O)CCc1ccccc1)c1ccc2c(c1)OCO2	-4%	-11%	10%	-1%	.
Cc1nc(N)sc1N=Nc1ccc(Br)cc1	2.2µM*	4.3µM*	1.3µM*	?	?
C/C(=N\Nc1ccccc1C)c1cccnc1	2%	17µM*	4%	11%	.
COc1ccccc1-c1nnc(NC(C)=O)s1	?	6.7µM*	?	?	25µM*
Cc1cc(C)cc(C(=O)Nc2nc3ccccc3[nH]2)c1	2.5µM*	11µM*	?	?	.
Cn1cnnc1SCC(=O)Nc1ccc2nc(SCc3ccccc3F)sc2c1	2.8µM*	6.7µM*	1.6µM*	?	?
O=[N+]([O-])c1cccc(N=Cc2sc3ccccc3c2O)c1	26%	?	?	?	9%
COc1cc(-c2nnc(NC(=O)c3ccco3)o2)cc(OC)c1OC	-1%	-3%	-5%	5%	.
CCOc1cc(Cl)c(S(=O)(=O)NCCCn2ccnc2)cc1Cl	-7%	6%	-26%	5%	.
CCCCc1cc2c(cn1)=C(OC(=O)c1ccco1)C(C)(OC(=O)CC)C(=O)C=2 (stereo not drawn)	.	.	.	.	4%[9.22 µM]
COC(=O)c1ccc(N=NNc2ccccc2)cc1	1.4µM*	3.8µM*	1.3µM*	?	8.9µM*
O=C(/C=C/c1ccccc1)c1ccc2c(c1)OCCCCO2	1µM*	0.38µM*	1.1µM*	?	?
Cc1ccc2c(CN3CC(C)CC(C)C3)cc(=O)oc2c1 (stereo not drawn)	1%	1%	4%	2%	.
Cc1cc2nc(-c3ccc(SCC(=O)N4CCc5ccccc54)nc3)[nH]c2cc1C	1.1µM*	0.13µM*	0.5µM*	?	2.5µM*
O=C(CCCc1ccccc1)NCc1cn2ccsc2n1	2%	1%	-5%	12%	-6%
O=C(CCC(=O)c1ccc[nH]1)c1ccc(Cl)cc1	3.2µM*	12µM*	1.6µM*	8.2µM*	?
CC(C)Cc1cc(C(=O)Nc2cccnc2)no1	0%	5.4µM*	?	10µM*	-4%
SMILES	NPC1 promoter act	FLuc modulator	Rab9 prom act	ELG1 genotoxic	SMN2 splice enh
CCCCNc1n[n+](C)c(-c2cccc(C)c2)s1	-5%	0%	-7%	3%	.
CC(C)c1nnc(NC(=O)Cc2cccs2)s1	-1%	2%	1%	4%	-12%
CCc1c(C)nc2ncnn2c1Nc1ccc(C(C)=O)cc1	27%	27µM*	13%	18µM*	16%
COc1ccc(C(=O)Nc2ccc3c(c2)Cc2ccccc2-3)cc1	-1%	3%	0%	2%	-18%
COc1ccc2nc(Nc3nc(C)c(C(C)=O)s3)sc2c1	2.8µM*	4.8µM*	2.5µM*	?	17%
COc1cccc(-c2ccc3c(N)c(C(=O)c4ccc(F)cc4)sc3n2)c1	.	-4%	.	.	-25%
O=c1oc2ccccc2cc1-c1nc(-c2cccc(Cl)c2)cs1	.	3%	.	.	.
COc1ccc(OC)c(C(=O)NC(CC(N)=O)c2ccc(N3CCC(Cc4ccccc4)CC3)c([N+](=O)[O-])c2)c1 (stereo not drawn)	-4%	5%	0%	-1%	.
CC(C)(C)C1CCc2c(C(=O)NNC(=O)CCCC(=O)O)csc2C1 (stereo not drawn)	-2%	17µM*	-2%	0%	-5%
Cc1ccc(C(=O)NCCc2csc(C)n2)cc1	?	9.5µM*	3.2µM*	18µM*	14µM*
COc1cccc(OCCSc2nnc3sc4ccccc4n23)c1	16%	19µM*	10%	?	?
Cc1cccc(C(=O)NC2CCCCCCC2)c1	4µM*	12µM*	4.5µM*	?	.
COC(=O)c1ccc(Nc2ncnc3c2cnn3C)cc1	.	-8%	.	.	.
Cc1ccccc1NC(=O)CNC(=O)c1ccc(C(F)(F)F)cc1	7%	?	-3%	0%	12%
COc1ccccc1NCc1nnc2n1CCCCC2	.	-2%	.	.	.
COc1ccc(C2=NN(C(=O)CN3CCOCC3)C(c3nc4ccccc4[nH]3)C2)cc1 (stereo not drawn)	11%	15µM*	?	?	?
CC1CCCC(C)N1C(=O)c1cc(-c2ccc3c(c2)OCO3)on1 (stereo not drawn)	2µM*	11µM*	2µM*	-1%	.
Cc1cc(C)nc(SCc2cn3ccccc3n2)n1	16%	?	18%	-5%	.
CC[n+]1c(/C=C/c2cc([N+](=O)[O-])ccc2O)ccc2ccccc21	-2%	-15%	-7%	0%	.
O=C(NNC(=O)c1cc(-c2ccncc2)nc2ccccc12)Nc1ccc(F)cc1	7%	?	12%	-10%	.
Clc1c(CSc2nc3ccccc3o2)nc2sccn12	1.6µM*	9.5µM*	2µM*	5.8µM*	10µM*
N#Cc1c(C(F)(F)F)cc(-c2cccs2)nc1SCc1ccccc1F	.	4%	.	.	1%
O=[N+]([O-])c1cc(Cl)ccc1-c1nc(-c2ccncc2)no1	23%	?	?	7%	28%
CCN1CCc2c(sc(NC(=O)c3ccc4ccccc4c3)c2C(N)=O)C1	21%	2.4µM*	14%	8%	.
O=C(c1cc(C(F)(F)F)cc(C(F)(F)F)c1)N1CCC[C@@]2(CCN(Cc3ccccc3)C2)C1	.	.	.	.	-2%
O=C(COc1ccccc1)NCC(c1ccc(Cl)cc1)N1CCCCC1 (stereo not drawn)	.	5%	.	.	.
